Source: PubChem BioAssay
Rows were chosen to be rich in hits. Some 10% of all compounds tested hit in one or more screens of this group.
Luciferase inh: Photinus pyralis luciferase inhibition. P08659. purified P. pyralis luciferase, luminescence, biochemical. Potency, µM (titrated, usually from 115 µM), most hits filed as inhibitors. 76,000 tested, 2.5% active. AID 1347043; further: nearly all actives have a fitted effect of over 65% in size
Target sequence (P08659 whole entry, looked up): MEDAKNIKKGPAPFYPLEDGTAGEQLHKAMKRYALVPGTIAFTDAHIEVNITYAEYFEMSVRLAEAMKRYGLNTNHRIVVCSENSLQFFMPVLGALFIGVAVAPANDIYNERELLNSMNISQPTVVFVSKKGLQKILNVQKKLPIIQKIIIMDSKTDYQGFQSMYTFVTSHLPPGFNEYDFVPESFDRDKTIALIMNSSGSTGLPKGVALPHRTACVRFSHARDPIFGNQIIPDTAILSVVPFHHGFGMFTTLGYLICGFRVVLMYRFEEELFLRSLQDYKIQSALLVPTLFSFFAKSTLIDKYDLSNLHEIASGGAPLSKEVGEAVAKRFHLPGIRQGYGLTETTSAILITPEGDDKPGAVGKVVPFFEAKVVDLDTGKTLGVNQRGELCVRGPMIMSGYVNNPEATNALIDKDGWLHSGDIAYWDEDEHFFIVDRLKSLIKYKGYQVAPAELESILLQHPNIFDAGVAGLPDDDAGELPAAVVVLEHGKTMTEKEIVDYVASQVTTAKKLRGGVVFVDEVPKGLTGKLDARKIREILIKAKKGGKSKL
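Luminescence read by CCD imager after adding enzyme (10nM final) to wells holding compound, titrated in qHTS. Substrates 10uM each D-luciferin and ATP; buffer 50mM Tris acetate pH 7.5, 10mM Mg acetate, Tween-20, BSA.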
hNpr1 antagonist: antagonists of human natriuretic peptide receptor Npr1. P16066. Potency, µM (titrated, usually from 46.3 µM), most hits filed as inhibitors. HEK293 hNpr1 GloSensor cGMP, ANP-stimulated luminescence. 76,000 tested, 1.6% active; calls by dose curve; further: nearly all actives have a fitted effect of over 60% in size
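Compound pre-incubated 30 min at room temperature on GloSensor-loaded HEK293 cells stably carrying hNpr1 and the pGS-40F cGMP biosensor. Stimulation uses hNppA at 0.1 nM final; luminescence is taken at baseline and 20 min post-agonist.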
NIH3T3 tox: cytotoxic compounds in NIH 3T3 cells; AID 1345082; 94,000 tested, 4.3% active; Potency, µM (highest dose often 96.7 µM), most hits filed as inhibitors; NIH 3T3 viability, CellTiter-Glo ATP luminescence, 48-72 h; further: nearly all actives have a fitted effect of over 55% in size
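Cells were seeded at 400 per well, treated with pin-transferred compound, and kept 48 or 72 hr at 37 °C before CellTiter-Glo addition and luminescence imaging of cellular ATP.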
HEK cytotox: cytotoxic compounds in HEK 293 cells | 94,000 tested, 6.6% active | HEK 293 viability, ATP luminescence (CellTiter-Glo), 48-72 h | Potency, µM (titrated, usually from 115 µM), usual class: inhibitors | AID 1345083; further: nearly all actives have a fitted effect of over 60% in size
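qHTS cytotoxicity; HEK 293, 250 cells/well; compound pinned; 48 or 72 hr, 37 degree Celsius, 5% CO2, 95% humidity; CellTiter-Glo, 10 min RT; luminescence (ATP).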
GPT2 inh: inhibitors of human GPT2 alanine aminotransferase. Q8TD30. Recombinant GPT2, coupled pyruvate oxidase/HRP Amplex Red fluorescence. Potency, µM (top dose mostly 57.7 µM), hits mostly inhibitors. 100,000 tested, 0.25% active. AID 1671188; further: nearly all actives have a fitted effect of over 60% in size
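Inhibition is scored from Amplex Red fluorescence generated when pyruvate oxidase and HRP act on pyruvate released by GPT2. Reactions contain 10ng/uL enzyme, 250uM a-KG and 2mM L-alanine and run 30 min at room temperature.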
Hits are given with their value; – = inactive; ? = inconclusive; · = no result shown; ! = repeats disagree. Unless noted, the call rests on the fitted dose curve; in most records, active means well fitted curve in the direction sought with a large enough effect; inconclusive means small, poorly fitted or top-dose-only effect, or another doubt; inactive means no such curve, though single readings can be large; an effect the other way counts as inactive or inconclusive.

SMILES	Luciferase inh	hNpr1 antagonist	NIH3T3 tox	HEK cytotox	GPT2 inh
CCCNC(=O)c1c(C)oc2ccn(Cc3ccc(F)cc3)c(=O)c12	–	–	?	35.5µM	–
O=C(Nc1cccc(C(F)(F)F)c1)c1nc2c(o1)CCN(Cc1cccc(F)c1)CC2	?	?	?	50.1µM	–
N#Cc1cccnc1-c1ccc(C(=O)N2CCC(NC(=O)c3ccccn3)CC2)cc1	·	·	–	?	–
COc1cccc(Nc2ncc3c(n2)C(C)(C(=O)NCCc2ccccn2)CC3)c1 (stereo unspecified)	–	–	?	100µM	–
C[S+](=O)([O-])NCc1nnc2n1C(C(=O)Nc1ccc(F)cc1)CC2 (stereo unspecified)	·	·	–	–	–
O=C(COc1ccccc1)N1CCCCCC1c1nc(-c2ccncc2)no1 (stereo unspecified)	·	·	–	?	–
COc1ccccc1CNC(=O)[C@@H]1Cc2c[nH]c3cccc(c23)[C@H](CC(C)C)N1	–	–	28µM	35µM	–
COc1ccc(-c2noc([C@@H](C)NC(=O)c3nc4ccccc4s3)c2C(=O)O)cc1	?	–	–	?	?
CC(C)N1Cc2cc(C(=O)NC3CCN(Cc4ccccc4)CC3)sc2C1	–	–	?	?	?
Cc1ccc(-n2[nH]c(C)c(N=Nc3cccc(-c4cccc(C(=O)O)c4)c3O)c2=O)cc1C	·	·	·	·	1.93µM
COc1ccc(Cn2c(C3CCN(C(=O)Cc4ccc(Cl)cc4)CC3)n[nH]c2=O)cc1	–	–	35µM	?	–
COc1ccc(OC)c(CN2CCNc3cc(Nc4ccccc4)ncc3C2)c1	22.4µM	–	35.5µM	?	–
c1ccc(CN2CCC[C@H]2c2nc(-c3ccnc(N4CCOCC4)c3)no2)cc1	–	–	?	89µM	–
CCCCn1c(=O)c(C(=O)NC2CCCc3ccccc32)nc2cccnc21 (stereo unspecified)	·	·	35.5µM	39.8µM	–
O=C(NC1CCCN(c2ccnc3ccnn23)C1)c1ccc(C(F)(F)F)cc1 (stereo unspecified)	·	·	?	28.2µM	–
Cc1nc(-c2ccc(F)cc2)n(CC(=O)Nc2cc(C(F)(F)F)ccc2Cl)c(=O)c1CCO	–	–	?	31.6µM	–
O=C1NCN(Cc2ccc(Cl)cc2)C12CCN(Cc1ccsc1)CC2	–	–	?	?	–
O=C(NCc1cccc(Cl)c1)C1CCN(c2ccnc3ccnn23)CC1	·	·	?	?	–
Cn1ccc(NC(=O)C2(C)CCc3cnc(Nc4ccccc4)nc32)n1 (stereo unspecified)	–	–	?	100µM	–
O=C1CO[C@H]2CN(Cc3ccccc3)C[C@H]2N1Cc1cccc(C(F)(F)F)c1	–	–	?	?	–
COc1ccc(NC(=O)Cn2c(C)cc3nc4n(c(=O)c32)CCCC4)cc1Cl	–	–	–	–	–
Cc1nc(-c2ccc(F)cc2)n(CC(=O)Nc2ccccc2)c(=O)c1CCO	–	–	–	44.7µM	–
OCC#Cc1csc(CN2CCCN(C3CCCCC3)CC2)c1	–	–	–	?	–
Cc1cc(C)cc(-c2ccc(CN3CCCC(N[S+](=O)([O-])c4c(C)noc4C)C3)cc2)c1 (stereo unspecified)	·	·	35.5µM	25.1µM	–
O=C1CCN(CC(O)COc2ccccc2)c2ccccc2CN1C1CC1 (stereo unspecified)	·	·	?	40µM	·
SMILES	Luciferase inh	hNpr1 antagonist	NIH3T3 tox	HEK cytotox	GPT2 inh
Cc1ccc(CCN2CCCCC23Cc2ccccc2CN([S+](C)(=O)[O-])C3)cc1 (stereo unspecified)	·	·	?	79µM	–
Cc1ccc([S+](=O)([O-])N2CC(=O)N(CC3CC3)CC(C)(C)C2)cc1	·	·	?	–	·
Cc1ccc(C(=O)N2CCCC3(CNc4ncccc4[S+](=O)([O-])N3)C2)cc1 (stereo unspecified)	·	·	–	–	·
Cc1nn2c(c1-c1ccccc1[S+](C)(=O)[O-])N(C(=O)Cc1ccccc1)CCC2	–	–	?	–	–
COCC(=O)N(C)C1CCOc2ccccc21 (stereo unspecified)	–	–	–	–	–
Cc1ccc(Nc2ccnc(N3CCC(C(=O)N4CCN(C)CC4)CC3)n2)cc1	·	·	?	?	–
Cc1nc(CN2Cc3nc(N(C)c4ccccc4)ccc3OCC2=O)cs1	–	?	?	?	–
COc1ccccc1Nc1ccnc(N2CCC[C@H]2C(=O)N2CCC(Cc3ccccc3)CC2)n1	·	·	?	40µM	–
CC1(C)CNC(=O)c2nc(CCSCc3ccco3)[nH]c2C1	–	–	–	–	–
O=C(c1ccoc1)N1CCC2(CC1)N=C(c1cccc(Br)c1)NO2	–	–	–	–	–
Cn1ncc2c(C(=O)NCc3ccc(C(F)(F)F)cc3)cc(-c3ccc(C(F)(F)F)cc3)nc21	·	·	–	–	·
c1cc(CNC[C@H]2Cn3cc(-c4ccc5c(c4)OCCCO5)nc3CO2)ccn1	44.7µM	–	–	–	–
